PubChem BioAssay
Active and inactive are the calls of the source.

How the values were obtained:
[1] = binders of probe aFSTL3 on microarray, primary screen, stem cell growth factor project, biochemical, small-molecule microarray, fluorescence 635/667 (AID 1064); conditions: higher = more signal;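 further: measures binding of the biotinylated anti-FSTL3 antibody to printed compounds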
[2] = binders from COS7 lysate, DM2A8 probe, primary screen, torsin A project, cell lysate, small-molecule microarray, fluorescence 635/667 (AID 1065); conditions: higher = more signal, COS7 lysate expressing mutant human TOR1A
[3] = binders of probe aFGF2 on microarray, primary screen, stem cell growth factor project, biochemical, small-molecule microarray, fluorescence 635/667 (AID 1067); conditions: higher = more signal;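 further: measures binding of biotinylated aFGF2 protein to printed compounds on slides; z-score merges feature fluorescence and signal-to-noise across triplicate slides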
[4] = binders of probe aFGF10 on microarray, primary screen, stem cell growth factor project, biochemical, small-molecule microarray, fluorescence 635/667 (AID 1071); conditions: higher = more signal;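 further: score merges 667 nm spot intensity and signal to noise from triplicate slides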
[5] = target: Neurogenic locus notch homolog protein 2 (Homo sapiens) (UniProt Q04721); assay: Notch2 binders on small-molecule microarrays, primary screen, biochemical, small-molecule microarray, 635 nm fluorescence, stem cell growth factors (AID 1073); conditions: Notch2 binding, higher = more signal
[6] = target: Pro-neuregulin-1, membrane-bound isoform (Homo sapiens) (UniProt Q02297); assay: NRG1 binders on small-molecule microarrays, primary screen, psychiatric disease protein project, biochemical, small-molecule microarray, fluorescence 635/667 (AID 1075); conditions: NRG1 binding, 635 nm fluorescence, higher = more signal;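 further: score combines 667 nm spot fluorescence with signal to noise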
Pro-neuregulin-1, membrane-bound isoform (Homo sapiens), sequence (Q02297 whole entry, looked up, the tested form may be a part, canonical isoform): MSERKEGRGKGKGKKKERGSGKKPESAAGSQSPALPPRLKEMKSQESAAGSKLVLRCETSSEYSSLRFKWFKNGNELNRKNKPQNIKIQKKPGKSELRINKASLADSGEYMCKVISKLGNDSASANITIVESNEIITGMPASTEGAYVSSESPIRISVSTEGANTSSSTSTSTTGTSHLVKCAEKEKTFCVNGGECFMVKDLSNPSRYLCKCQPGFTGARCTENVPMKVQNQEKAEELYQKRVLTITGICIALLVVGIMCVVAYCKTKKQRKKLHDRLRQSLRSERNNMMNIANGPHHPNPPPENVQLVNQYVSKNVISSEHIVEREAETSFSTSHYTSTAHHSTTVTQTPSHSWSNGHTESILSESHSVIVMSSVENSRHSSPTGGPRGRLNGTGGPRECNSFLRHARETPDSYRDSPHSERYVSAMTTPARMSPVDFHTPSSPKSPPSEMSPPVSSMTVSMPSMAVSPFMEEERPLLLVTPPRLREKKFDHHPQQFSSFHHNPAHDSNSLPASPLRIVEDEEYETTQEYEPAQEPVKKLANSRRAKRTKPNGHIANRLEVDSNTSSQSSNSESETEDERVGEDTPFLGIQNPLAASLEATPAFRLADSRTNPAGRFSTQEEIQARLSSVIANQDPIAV

[7] = test system: Neuregulin-1 EGF-like domain; assay: binders of neuregulin-1 EGF-like domain, primary screen, biochemical, small-molecule microarray, 635 nm fluorescence (AID 1081); conditions: small-molecule microarray binding, higher = more signal;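 further: binding of the protein to compounds printed on small-molecule microarray slides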
[8] = FRG1 promoter luciferase signal modulators, primary screen, FRG1 inhibition for FSHD, cell-based, C2C12 myotubes, firefly/Renilla luciferase, luminescence (AID 1084); conditions: higher = more signal, called active from +8 up or from −8 down
[9] = binders of probe aFST on microarray, primary screen, stem cell growth factor project, biochemical, small-molecule microarray, fluorescence 635/667 (AID 1086); conditions: higher = more signal;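 further: score merges 667 nm fluorescence with signal-to-noise of each printed compound spot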
[10] = binders of probe aHhip on microarray, primary screen, stem cell growth factor project, biochemical, small-molecule microarray, fluorescence 635/667 (AID 1087); conditions: higher = more signal;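 further: score merges spot fluorescence at 667nm with spot signal to noise ratio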
[11] = test system: PRMT1 (protein arginine N-methyltransferase 1); assay: PRMT1 binders on small-molecule microarrays, primary screen, biochemical, small-molecule microarray, 635 nm fluorescence (AID 1088); conditions: small-molecule microarray binding, higher = more signal;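 further: binding of Prmt1 protein to compounds spotted on small-molecule microarray slides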
[12] = yeast growth modulation, basal conditions, primary screen, YJM789 clinical isolate, OD600, 24 h (AID 1089);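 further: growth of clinical yeast isolate S. cerevisiae YJM 789 seeded 1000 cells per well; test concentration not given here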; conditions: S. cerevisiae YJM789 growth, higher = more signal, called active from +8 up or from −8 down
[13] = fission yeast growth modulation, primary screen, strain 972, OD600, 24 h, no modulator (AID 1090);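 further: basal condition with compound alone and no growth modifier present; test concentration not given here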; conditions: S. pombe 972 growth, higher = more signal, called active from +8 up or from −8 down
[14] = S. cerevisiae growth modulation with rapamycin, primary screen, strain BY4716, OD600, 96 h (AID 1091); conditions: higher = more signal, called active from +8 up or from −8 down; further: test concentration not given here
[15] = target: Torsin-1A-interacting protein 2 (Homo sapiens) (UniProt Q8NFQ8); assay: LULL1 binders on small-molecule microarray, primary screen, cell lysate, human LULL1 lysate, 635/667 nm fluorescence (AID 1092); conditions: hLULL1 lysate binding, 635 nm fluorescence, higher = more signal;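 further: probe is lysate of COS7 cells overexpressing human LULL1; score merges per-feature 667 nm fluorescence with signal-to-noise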
Torsin-1A-interacting protein 2 (Homo sapiens), sequence (Q8NFQ8 whole entry, looked up): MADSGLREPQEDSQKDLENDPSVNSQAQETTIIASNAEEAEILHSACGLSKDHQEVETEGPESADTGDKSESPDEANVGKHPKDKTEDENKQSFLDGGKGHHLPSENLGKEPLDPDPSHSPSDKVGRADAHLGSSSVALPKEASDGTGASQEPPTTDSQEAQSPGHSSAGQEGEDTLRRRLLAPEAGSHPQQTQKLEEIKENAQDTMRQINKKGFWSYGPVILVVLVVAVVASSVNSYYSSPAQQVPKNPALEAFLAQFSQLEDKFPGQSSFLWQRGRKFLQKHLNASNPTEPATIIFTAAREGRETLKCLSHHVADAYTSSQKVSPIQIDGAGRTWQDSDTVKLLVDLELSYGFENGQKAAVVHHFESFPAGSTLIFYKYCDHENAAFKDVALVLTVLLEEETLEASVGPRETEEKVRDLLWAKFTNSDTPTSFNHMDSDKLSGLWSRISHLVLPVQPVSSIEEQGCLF

[16] = E. coli growth modulation, two-sided OD650, primary screen, E. coli filamentation project, strain DRC41, 24 h (AID 1093); conditions: OD650, 24 h, higher = more signal, called active from +8 up or from −8 down;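 further: MC1000 strain lacking acrAB efflux and sulA so SOS filamentation is blocked; test concentration not given here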
[17] = small-molecule microarray binders of probe aLefty2, primary screen, biochemical, biotinylated probe, 635/667 nm fluorescence (AID 1094); conditions: higher = more signal;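 further: score merges spot fluorescence near 667 nm with spot signal-to-noise ratio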
[18] = test system: Noggin (protein binding on small-molecule microarray); assay: Noggin binders on small-molecule microarray, primary screen, biochemical, 635/667 nm fluorescence (AID 1095); conditions: 635 nm fluorescence, higher = more signal;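 further: score merges 667 nm feature fluorescence with signal to noise over triplicate slides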
[19] = target: Neurogenic locus notch homolog protein 3 (Homo sapiens) (UniProt Q9UM47); assay: NOTCH3 binders on small-molecule microarray, primary screen, biochemical, 635/667 nm fluorescence (AID 1096); conditions: NOTCH3 binding, 635 nm fluorescence, higher = more signal
Neurogenic locus notch homolog protein 3 (Homo sapiens), sequence (Q9UM47 whole entry, looked up): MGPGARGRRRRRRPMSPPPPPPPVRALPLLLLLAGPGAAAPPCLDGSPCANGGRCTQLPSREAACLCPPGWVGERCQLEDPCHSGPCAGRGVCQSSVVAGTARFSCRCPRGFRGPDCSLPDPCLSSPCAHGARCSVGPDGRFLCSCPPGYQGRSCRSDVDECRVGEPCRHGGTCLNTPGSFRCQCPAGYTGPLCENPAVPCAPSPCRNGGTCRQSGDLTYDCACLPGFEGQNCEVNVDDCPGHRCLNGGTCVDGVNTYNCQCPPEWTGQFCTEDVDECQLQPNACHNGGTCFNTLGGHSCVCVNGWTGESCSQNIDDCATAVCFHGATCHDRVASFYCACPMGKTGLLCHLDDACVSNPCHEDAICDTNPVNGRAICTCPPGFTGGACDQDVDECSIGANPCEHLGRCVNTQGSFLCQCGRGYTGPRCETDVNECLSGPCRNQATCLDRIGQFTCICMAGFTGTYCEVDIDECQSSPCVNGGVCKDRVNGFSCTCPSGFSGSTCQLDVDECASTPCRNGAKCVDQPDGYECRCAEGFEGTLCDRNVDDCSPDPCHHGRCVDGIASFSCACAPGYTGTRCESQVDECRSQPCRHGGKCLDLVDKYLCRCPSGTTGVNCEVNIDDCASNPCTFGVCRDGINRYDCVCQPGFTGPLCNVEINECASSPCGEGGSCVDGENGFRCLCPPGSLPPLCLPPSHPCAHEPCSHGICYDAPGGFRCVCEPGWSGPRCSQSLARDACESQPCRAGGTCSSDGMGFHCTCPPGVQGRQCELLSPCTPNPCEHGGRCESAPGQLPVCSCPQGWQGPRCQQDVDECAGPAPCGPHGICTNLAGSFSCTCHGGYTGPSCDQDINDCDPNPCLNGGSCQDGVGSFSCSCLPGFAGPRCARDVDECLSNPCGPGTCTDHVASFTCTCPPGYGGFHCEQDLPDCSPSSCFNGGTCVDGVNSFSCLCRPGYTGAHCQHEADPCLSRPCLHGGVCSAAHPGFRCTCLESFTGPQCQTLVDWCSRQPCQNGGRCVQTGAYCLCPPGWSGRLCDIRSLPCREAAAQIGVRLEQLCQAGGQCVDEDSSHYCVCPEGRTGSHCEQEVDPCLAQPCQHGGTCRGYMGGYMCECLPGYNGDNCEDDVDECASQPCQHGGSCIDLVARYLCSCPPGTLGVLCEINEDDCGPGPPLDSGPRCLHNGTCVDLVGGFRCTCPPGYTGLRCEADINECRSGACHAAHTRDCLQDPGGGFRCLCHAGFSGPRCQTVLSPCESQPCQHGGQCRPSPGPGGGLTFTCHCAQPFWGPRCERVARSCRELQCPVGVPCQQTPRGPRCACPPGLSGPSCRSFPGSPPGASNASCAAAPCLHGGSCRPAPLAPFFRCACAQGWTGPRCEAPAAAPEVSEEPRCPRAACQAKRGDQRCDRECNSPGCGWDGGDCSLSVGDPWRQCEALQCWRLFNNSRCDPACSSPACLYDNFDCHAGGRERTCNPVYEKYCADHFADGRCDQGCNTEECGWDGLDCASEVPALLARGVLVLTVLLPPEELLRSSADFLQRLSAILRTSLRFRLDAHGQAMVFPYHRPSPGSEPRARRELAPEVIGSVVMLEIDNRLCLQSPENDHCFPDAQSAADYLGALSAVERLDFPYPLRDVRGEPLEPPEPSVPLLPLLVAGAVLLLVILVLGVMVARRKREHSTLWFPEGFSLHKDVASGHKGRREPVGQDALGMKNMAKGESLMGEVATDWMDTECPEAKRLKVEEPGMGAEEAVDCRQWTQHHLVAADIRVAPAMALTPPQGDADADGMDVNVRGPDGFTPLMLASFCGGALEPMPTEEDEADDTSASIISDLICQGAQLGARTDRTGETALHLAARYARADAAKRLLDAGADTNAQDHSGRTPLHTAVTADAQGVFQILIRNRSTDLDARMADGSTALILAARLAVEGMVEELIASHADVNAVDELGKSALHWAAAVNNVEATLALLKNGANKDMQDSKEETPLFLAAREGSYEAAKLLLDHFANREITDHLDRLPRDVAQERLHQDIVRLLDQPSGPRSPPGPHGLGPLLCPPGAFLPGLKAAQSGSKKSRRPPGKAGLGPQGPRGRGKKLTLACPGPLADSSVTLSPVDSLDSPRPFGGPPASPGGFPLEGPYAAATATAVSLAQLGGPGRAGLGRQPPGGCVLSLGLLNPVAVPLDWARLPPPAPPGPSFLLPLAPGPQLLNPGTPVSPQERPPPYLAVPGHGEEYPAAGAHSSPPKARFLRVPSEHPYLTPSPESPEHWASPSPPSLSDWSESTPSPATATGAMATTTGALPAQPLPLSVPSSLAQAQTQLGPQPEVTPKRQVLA

[20] = small-molecule microarray binders of probe aEGFR, primary screen, biochemical, biotinylated probe, 635/667 nm fluorescence (AID 1097); conditions: higher = more signal;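 further: probe is a biotinylated anti-EGFR antibody binding compounds printed on slides; score combines fluorescence near 667 nm and signal to noise of each spot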

In the case of `COC(=O)[C@@]1(Cc2ccccc2)[C@H]2c3cc(C(=O)N4CCCC4)n(C[C@H](O)CO)c3C[C@H]2CN1C(=O)c1ccccc1`, the composite z-score [1] is reported as 0.52, the composite z-score [2] is reported as -0.0861 and the composite z-score [3] is reported as -0.16. For the same molecule, the composite z-score [4] was 0.0518, the composite z-score [5] was 1.58 and the composite z-score [6] was 1.99. For the same molecule, the composite z-score [7] was 1.3, the z-score [8] was 0.593 (inactive) and the composite z-score [9] was 0.348. The composite z-score [10] was 0.0053, the composite z-score [11] was -0.956 and the z-score [12] was 0.43 (inactive). The z-score [13] was 1.74 (inactive), the z-score [14] was -0.167 (inactive) and the composite z-score [15] was 3.45. The z-score [16] was -0.436 (inactive), the composite z-score [17] was 0.127 and the composite z-score [18] was 0.334. The composite z-score [19] was 0.873 and the composite z-score [20] was 0.08.

Work on `[N-]=[N+]=NCc1ccccc1C[C@]1(C(=O)NCC(O)CO)N=C(c2ccc(OCCCO)cc2)O[C@H]1c1ccccc1CN=[N+]=[N-]` (stereo not given in full) yielded a composite z-score [1] of 0.0591, a composite z-score [2] of 0.696 and a composite z-score [3] of 0.139. It also gave a composite z-score [4] of 1.14, a composite z-score [5] of 0.566 and a composite z-score [6] of 1.34. For the same molecule, the composite z-score [7] was 1.16, the z-score [8] was -0.799 (inactive) and the composite z-score [9] was 0.723. The composite z-score [10] was -0.0618, the composite z-score [11] was 1.56 and the z-score [12] was -0.331 (inactive). The z-score [13] was 0.735 (inactive), the z-score [14] was 1.48 (inactive) and the composite z-score [15] was 3.6. For the same molecule, the z-score [16] was -0.172 (inactive), the composite z-score [17] was 0.054 and the composite z-score [18] was -0.0965. The composite z-score [19] was 0.624 and the composite z-score [20] was 0.306.

For `CC(C)CNC(=O)[C@@]1(c2ccc([N+](=O)[O-])cc2)CC(=O)N(C2CCCCC2)[C@@H]1c1ccc(CO)cc1I`, the composite z-score [1] was 0.0706, the composite z-score [2] was 0.148 and the composite z-score [3] was -0.0728. It also gave a composite z-score [4] of -0.186, a composite z-score [5] of 0.421 and a composite z-score [6] of 1.14. The composite z-score [7] was 0.734, the z-score [8] was -0.35 (inactive) and the composite z-score [9] was -0.126. The composite z-score [10] was -0.335, the composite z-score [11] was 0.935 and the z-score [12] was -0.579 (inactive). For the same molecule, the z-score [13] was 0.279 (inactive), the z-score [14] was -0.143 (inactive) and the composite z-score [15] was 1.98. The z-score [16] was -0.602 (inactive), the composite z-score [17] was -0.0512 and the composite z-score [18] was 0.193. It also gave a composite z-score [19] of 0.636 and a composite z-score [20] of -0.096.

With `COc1ccc([Si](C)(C)[C@H]2[C@H](CCn3cc([C@H](O)c4ccccc4)nn3)O[C@@]3(C(=O)N(Cc4ccc(N5CCC5=O)cc4)c4ccccc43)[C@@H]2C)cc1` the composite z-score [1] was -0.179, the composite z-score [2] was 1.16 and the composite z-score [3] was -0.116. The composite z-score [4] was 0.368, the composite z-score [5] was 0.176 and the composite z-score [6] was 0.635. The composite z-score [7] was 0.636, the z-score [8] was -2.36 (inactive) and the composite z-score [9] was 0.247. The composite z-score [10] was -0.0237, the composite z-score [11] was 1.57 and the z-score [12] was -0.509 (inactive). The z-score [13] was 0.158 (inactive), the z-score [14] was 2.14 (inactive) and the composite z-score [15] was 0.588. The z-score [16] was 1.15 (inactive), the composite z-score [17] was -0.184 and the composite z-score [18] was 1.05. For the same molecule, the composite z-score [19] was 0.698 and the composite z-score [20] was -0.0953.

In the case of `COCCCNC(=O)[C@@]1(Sc2ccc(C)cc2)CC(=O)N(C2Cc3ccccc3C2)[C@@H]1c1ccc(CO)cc1I`, the composite z-score [1] is reported as 0.926, the composite z-score [2] is reported as -0.247 and the composite z-score [3] is reported as -0.156. It also gave a composite z-score [4] of -0.379, a composite z-score [5] of -1.02 and a composite z-score [6] of 1.12. The composite z-score [7] was -0.447, the z-score [8] was -0.703 (inactive) and the composite z-score [9] was -0.926. For the same molecule, the composite z-score [10] was -0.294, the composite z-score [11] was -0.649 and the z-score [12] was -0.881 (inactive). The z-score [13] was -1.79 (inactive), the z-score [14] was 1.43 (inactive) and the composite z-score [15] was -0.165. The z-score [16] was -0.421 (inactive), the composite z-score [17] was -0.0441 and the composite z-score [18] was -1.39. For the same molecule, the composite z-score [19] was -1.16 and the composite z-score [20] was -0.251.
